Measured values taken from PubChem BioAssay (Tox21).
Results filed as inconclusive are left out. Where a call stands in place of a potency, no number is given. Calls of active or inactive are those of the source. Unless noted, the call rests on the fitted dose curve.

Experiments:
[1] = Nuclear factor erythroid 2-related factor 2/antioxidant responsive element (Nrf2/ARE) small molecule agonists: qHTS cell viability counter screen in human keratinocytes (AID 1919968; active means well fitted curve in the direction sought with a large enough effect in the repeat runs; an effect the other way counts as inactive or inconclusive; further: nearly all actives have a fitted effect of over 55% in size; further: potency means the concentration at half of the fitted maximal effect)
Procedure, shortened: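 Viability counter-screen: KeratinoSens reporter cells, DMSO-delivered compounds, 23 h at 37 C, CellTiter-Fluor fluorescence.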

[2] = Nuclear factor erythroid 2-related factor 2/antioxidant responsive element (Nrf2/ARE) small molecule agonists: luciferase reporter gene qHTS assay in human keratinocytes (AID 1919969); further: nearly all actives have a fitted effect of over 35% in size; further: potency means the concentration at half of the fitted maximal effect
[3] = G protein-coupled receptor (GPCR) small molecule agonists, calcium flux assay: HEK293 wild type cell line counter screen (AID 1920065)
Procedure, shortened: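 In this agonist-mode screen, ATP is the positive control and DMSO the vehicle. Cells grow 18 h before a 1 h dye incubation at 37 C; signal is taken at Ex/Em 480/540 over 3 min.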

[4] = p53 small molecule agonists, cell-based qHTS assay with human liver microsomes: qHTS cell viability counter screen (AID 1963579); further: nearly all actives have a fitted effect of over 45% in size; further: potency means the concentration at half of the fitted maximal effect
Procedure, shortened: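 Viability of p53RE-bla cells is measured as CellTiter-Glo luminescence following a 16 h, 37 C incubation with compound, liver microsomes from human donors and NADPH.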

[5] = p53 small molecule agonists, cell-based qHTS assay: qHTS cell viability counter screen (AID 1963581); further: nearly all actives have a fitted effect of over 45% in size; further: potency means the concentration at half of the fitted maximal effect
Procedure, shortened: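 Compounds are pinned onto HCT-116 p53RE-bla cells and left 16 h at 37 C. Following the reporter FRET read, ATP is quantified by CellTiter-Glo luminescence after 30 min at room temperature.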

[6] = biological target: 5-hydroxytryptamine receptor 2A (Homo sapiens) (UniProt P28223); test: 5-hydroxytryptamine receptor 2A (HTR2A) small molecule antagonists, cell-based qHTS assay (AID 1963586); further: nearly all actives have a fitted effect of over 45% in size; further: potency means the concentration at half of the fitted maximal effect
Chain of 5-hydroxytryptamine receptor 2A (Homo sapiens) (P28223 whole entry, looked up): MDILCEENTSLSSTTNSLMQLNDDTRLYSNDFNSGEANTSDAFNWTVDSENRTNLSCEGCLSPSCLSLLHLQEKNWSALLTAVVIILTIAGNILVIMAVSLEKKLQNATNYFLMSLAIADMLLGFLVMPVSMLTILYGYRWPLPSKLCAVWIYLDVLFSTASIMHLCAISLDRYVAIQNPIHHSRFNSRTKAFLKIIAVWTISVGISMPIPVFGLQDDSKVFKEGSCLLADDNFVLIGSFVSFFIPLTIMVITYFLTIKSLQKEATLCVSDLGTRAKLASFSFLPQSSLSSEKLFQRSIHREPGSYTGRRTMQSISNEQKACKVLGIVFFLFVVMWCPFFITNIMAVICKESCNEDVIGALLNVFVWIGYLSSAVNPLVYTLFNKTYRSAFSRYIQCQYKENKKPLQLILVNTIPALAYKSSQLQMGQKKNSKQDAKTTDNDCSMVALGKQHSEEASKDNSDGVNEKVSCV
Procedure, shortened: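 Antagonist-mode intracellular calcium assay: DOI (4 nM) added after 5 min compound pre-incubation at room temperature to dye-loaded HTR2A-CHO cells. Fluorescence followed for 3 min, sampled every second.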

[7] = biological target: Muscarinic acetylcholine receptor M1 (Homo sapiens) (UniProt P11229); test: Cholinergic receptor muscarinic 1 (CHRM1) small molecule antagonists, cell-based qHTS assay (AID 1963588); further: nearly all actives have a fitted effect of over 40% in size; further: potency means the concentration at half of the fitted maximal effect
Chain of Muscarinic acetylcholine receptor M1 (Homo sapiens) (P11229 whole entry, looked up): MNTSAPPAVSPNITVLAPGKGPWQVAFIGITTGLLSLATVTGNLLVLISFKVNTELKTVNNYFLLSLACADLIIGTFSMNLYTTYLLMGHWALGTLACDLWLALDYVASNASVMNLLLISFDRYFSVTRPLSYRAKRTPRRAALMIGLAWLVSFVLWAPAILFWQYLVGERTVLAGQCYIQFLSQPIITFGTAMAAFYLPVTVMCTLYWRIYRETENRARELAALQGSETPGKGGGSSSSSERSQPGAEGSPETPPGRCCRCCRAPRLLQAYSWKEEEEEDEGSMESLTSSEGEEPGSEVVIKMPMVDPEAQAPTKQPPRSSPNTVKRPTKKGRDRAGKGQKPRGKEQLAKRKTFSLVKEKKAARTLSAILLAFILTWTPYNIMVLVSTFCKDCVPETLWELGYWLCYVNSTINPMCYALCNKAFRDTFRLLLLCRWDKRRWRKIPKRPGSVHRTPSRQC
Procedure, shortened: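 CHRM1-CHO calcium-flux assay, antagonist mode. Cells were seeded 18 h, dye-loaded 1 h at 37 C and given compound for 5 min at RT, then acetylcholine was added at 50nM. FDSS fluorescence was read 3 min; 15 concentrations, three runs.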

[8] = cAMP Responsive Elements (CRE) small molecule agonists, cell-based qHTS assay (AID 1963590)
Procedure, shortened: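 FRET-based beta-lactamase readout (LiveBLAzer B/G, 2 h RT) quantified CRE activation in HEK 293T CRE-bla cells after 3 h treatment with DMSO-dissolved compounds.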

[9] = cAMP Responsive Elements (CRE) small molecule antagonists, cell-based qHTS assay (AID 1963591; active means well fitted inhibition curve with a large enough effect in the signal ratio in the repeat runs, not every such curve was filed as active; the % refers to the signal ratio)
Procedure, shortened: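 qHTS in CRE-bla HEK 293T cells: compound in DMSO, then 0.25 uM NKH477 (final), 3 h at 37 °C/5% CO2; beta-lactamase FRET read-out after 2 h substrate incubation.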

[10] = biological target: Beta-2 adrenergic receptor (Homo sapiens) (UniProt P07550); test: Adrenergic beta2 receptor (ADRB2) small molecule antagonists, cell-based qHTS assay (AID 1963592); further: nearly all actives have a fitted effect of over 50% in size; further: potency means the concentration at half of the fitted maximal effect
Chain of Beta-2 adrenergic receptor (Homo sapiens) (P07550 whole entry, looked up): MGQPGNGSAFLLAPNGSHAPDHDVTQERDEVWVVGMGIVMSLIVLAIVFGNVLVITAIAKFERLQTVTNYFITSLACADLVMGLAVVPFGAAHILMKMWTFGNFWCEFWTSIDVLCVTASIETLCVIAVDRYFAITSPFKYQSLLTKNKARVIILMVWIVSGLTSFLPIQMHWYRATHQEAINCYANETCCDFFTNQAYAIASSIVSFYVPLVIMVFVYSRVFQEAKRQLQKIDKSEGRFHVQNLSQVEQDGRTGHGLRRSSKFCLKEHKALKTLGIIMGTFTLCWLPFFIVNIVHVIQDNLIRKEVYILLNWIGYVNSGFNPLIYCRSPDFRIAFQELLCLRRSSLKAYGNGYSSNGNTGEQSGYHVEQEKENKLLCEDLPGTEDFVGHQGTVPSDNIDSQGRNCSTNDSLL
Procedure, shortened: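 Cells (CHO, stable ADRB2 overexpression) incubated 18-20hr at 37C; compounds added from DMSO; agonist mix (1nM isoproterenol, 100uM IBMX, 25uM Ro-20-1724) added; 0.5hr RT; d2-cAMP and anti-cAMP-cryptate added; 1hr RT; 665/615 nm read.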

[11] = biological target: Beta-2 adrenergic receptor (Homo sapiens) (UniProt P07550); test: Adrenergic beta2 receptor (ADRB2) small molecule agonists, cell-based qHTS assay (AID 1963593);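 further: CHO cells stably overexpressing human ADRB2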
Procedure, shortened: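 CHO cells stably over-expressing ADRB2 were plated overnight at 37C, then dosed with compounds plus a stimulation mix containing 100uM IBMX and 25uM Ro-20-1724 for 0.5hr at room temperature. cAMP was measured by HTRF competition, 1hr.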

[12] = biological target: D(2) dopamine receptor (Homo sapiens) (UniProt P14416); test: Dopamine D2 receptor (DRD2) small molecule agonists, cell-based qHTS assay (AID 1963594); further: nearly all actives have a fitted effect of over 35% in size
Chain of D(2) dopamine receptor (Homo sapiens) (P14416 whole entry, looked up): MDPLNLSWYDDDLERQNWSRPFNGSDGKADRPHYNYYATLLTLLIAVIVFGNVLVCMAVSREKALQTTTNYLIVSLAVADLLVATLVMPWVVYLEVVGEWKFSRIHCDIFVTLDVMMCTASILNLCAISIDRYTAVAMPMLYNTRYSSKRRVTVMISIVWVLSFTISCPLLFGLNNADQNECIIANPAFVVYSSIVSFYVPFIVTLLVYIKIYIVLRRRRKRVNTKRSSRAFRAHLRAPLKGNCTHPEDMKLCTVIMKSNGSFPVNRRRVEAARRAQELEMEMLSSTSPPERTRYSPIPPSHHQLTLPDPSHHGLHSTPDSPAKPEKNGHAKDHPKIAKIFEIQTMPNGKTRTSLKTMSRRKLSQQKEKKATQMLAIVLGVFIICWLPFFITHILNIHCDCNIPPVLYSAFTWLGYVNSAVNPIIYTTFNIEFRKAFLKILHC
Procedure, shortened: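 HEK293 cells stably expressing human DRD2, pre-treated with PDE inhibitor Ro20-1724 (0.1 mM final) and compound 10 min at room temperature, then stimulated with NKH477 (200nM […]) for 30 min. cAMP read by HTRF (665/620 nm).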

[13] = biological target: D(2) dopamine receptor (Homo sapiens) (UniProt P14416); test: Dopamine D2 receptor (DRD2) small molecule antagonists, cell-based qHTS assay (AID 1963595; active means well fitted inhibition curve with a large enough effect in the signal ratio in the repeat runs, with a control signal flat; the % refers to the signal ratio; further: potency means the concentration at half of the fitted maximal effect)
Procedure, shortened: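 Readout: HTRF cAMP, cAMP-d2 competing with cellular cAMP for anti-cAMP cryptate, read after 1 h. Cells: DRD2-HEK293. Conditions: 0.1 mM Ro20-1724, 12 nM quinpirole, 200 nM NKH477, 30 min RT.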

[14] = p53 small molecule agonists, cell-based qHTS assay with rat liver microsomes: qHTS cell viability counter screen (AID 1963580); further: nearly all actives have a fitted effect of over 45% in size
Procedure, shortened: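 Viability is assessed in parallel with the p53 reporter read: HCT-116 p53RE-bla cells receive compounds plus rat microsomes and NADPH (0.5 mg/mL final apiece), incubate 16 h at 37 C, and then CellTiter-Glo luminescence is recorded.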

[15] = biological target: 5-hydroxytryptamine receptor 2A (Homo sapiens) (UniProt P28223); test: 5-hydroxytryptamine receptor 2A (HTR2A) small molecule agonists, cell-based qHTS assay (AID 1963587); further: nearly all actives have a fitted effect of over 30% in size; further: potency means the concentration at half of the fitted maximal effect
Procedure, shortened: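 CHO cells stably expressing human HTR2A, plated 18 h, loaded with calcium dye 1 h at 37 C. Agonist mode: compounds added and intracellular calcium fluorescence recorded kinetically for 2 min at 1 sec intervals.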

[16] = biological target: Muscarinic acetylcholine receptor M1 (Homo sapiens) (UniProt P11229); test: Cholinergic receptor muscarinic 1 (CHRM1) small molecule agonists, cell-based qHTS assay (AID 1963589); further: nearly all actives have a fitted effect of over 35% in size
Procedure, shortened: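 Stable CHRM1-CHO cells (human receptor) were incubated 18 h, dye-loaded for 1 h at 37 C and exposed to test compounds for agonist activity, with calcium-dependent fluorescence followed kinetically.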

[17] = biological target: KiSS-1 receptor (Homo sapiens) (UniProt Q969F8); test: Human kisspeptin (KISS1R) small molecule agonists, calcium flux assay in KISS1R-HEK293 cells (AID 1920064; active means well fitted curve in the direction sought with a large enough effect in the repeat runs; an effect the other way counts as inactive or inconclusive)
Chain of KiSS-1 receptor (Homo sapiens) (Q969F8 whole entry, looked up): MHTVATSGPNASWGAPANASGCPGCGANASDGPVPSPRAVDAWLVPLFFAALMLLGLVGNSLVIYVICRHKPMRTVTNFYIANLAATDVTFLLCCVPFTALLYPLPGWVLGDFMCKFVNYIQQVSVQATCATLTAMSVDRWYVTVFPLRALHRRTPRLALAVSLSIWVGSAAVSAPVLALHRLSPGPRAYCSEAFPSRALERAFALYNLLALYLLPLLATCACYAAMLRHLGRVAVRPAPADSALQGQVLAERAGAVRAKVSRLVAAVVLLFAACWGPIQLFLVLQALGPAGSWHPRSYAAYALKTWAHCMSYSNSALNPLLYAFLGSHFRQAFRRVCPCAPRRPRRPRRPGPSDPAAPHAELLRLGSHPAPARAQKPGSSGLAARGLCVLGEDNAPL
Procedure, shortened: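 Intracellular calcium mobilization in KISS1R-HEK293 cells was recorded by fluorescence (Ex/Em 480/540) for 3 min following compound addition to cells pre-loaded 1 h with calcium dye.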

[18] = p53 small molecule agonists, cell-based qHTS assay with human liver microsomes (AID 1963577);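 further: p53 response element beta-lactamase reporter cells with liver microsomes plus NADPH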
Procedure, shortened: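 HLM-supplemented p53RE-bla reporter assay: 16 h compound exposure at 37 C, microsomes and NADPH each 0.5 mg/mL final, read by fluorescence intensity.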

[19] = p53 small molecule agonists, cell-based qHTS assay with rat liver microsomes (AID 1963578)
Procedure, shortened: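 Quantitative HTS of the Tox21 10K library: p53RE-bla cells, rat liver microsomes plus NADPH at 0.5 mg/mL final each, 16 h at 37 C, beta-lactamase fluorescence detection.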

[20] = p53 small molecule agonists, cell-based qHTS assay (AID 1963582; active means well fitted activation curve with a large enough effect in the signal ratio in the repeat runs, not every such curve was filed as active; the % refers to the signal ratio)
Procedure, shortened: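 Agonist activity was scored from beta-lactamase FRET fluorescence in p53RE-bla cells treated 16 h at 37 C with compounds in DMSO, substrate incubation being 2 h at room temperature.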

Structure (SMILES)	Potency [1]	Potency [2]	Potency [3]	Potency [4]	Potency [5]	Potency [6]	Potency [7]	Potency [8]	Potency [9]	Potency [10]	Potency [11]	Potency [12]	Potency [13]	Potency [14]	Potency [15]	Potency [16]	Potency [17]	Potency [18]	Potency [19]	Potency [20]
CC1(C)CCC[C@]2(C)[C@H]3CCO[C@]3(C)CC[C@@H]12	inactive	inactive	inactive	inactive	inactive	inactive	inactive	inactive	inactive	inactive	inactive	inactive	inactive	–	–	–	–	–	–	–
CCC(C)(CCC(C)C)C(=O)[O-].CCC(C)(CCC(C)C)C(=O)[O-].[Zn+2] (stereo not drawn)	inactive	inactive	inactive	inactive	inactive	–	inactive	inactive	inactive	inactive	–	inactive	inactive	inactive	inactive	inactive	–	–	–	–
COc1ccc(Cc2cnc(N)nc2N)cc1OC	inactive	inactive	inactive	inactive	–	inactive	inactive	inactive	–	inactive	inactive	inactive	inactive	inactive	inactive	inactive	–	–	–	–
COc1cc(/C=C/C(=O)CC(=O)/C=C/c2ccc(O)c(OC)c2)ccc1O	48.9 µM (active)	15.4 µM (active)	–	16.3 µM (active)	46.1 µM (active)	inactive	inactive	–	–	inactive	–	inactive	–	–	22 µM (active)	–	–	–	–	–
CN(C)C(=O)Nc1ccccc1	inactive	inactive	inactive	inactive	inactive	inactive	inactive	inactive	inactive	inactive	inactive	inactive	inactive	–	inactive	inactive	–	–	–	–
CCCCCCCCCOC(=O)CCCCC(=O)OCCCCCCC	inactive	inactive	inactive	inactive	inactive	inactive	inactive	inactive	inactive	15.4 µM (active)	–	inactive	inactive	inactive	–	–	inactive	inactive	inactive	inactive
CCCC(=O)OCCc1ccccc1	inactive	inactive	inactive	inactive	–	inactive	inactive	inactive	inactive	inactive	–	inactive	inactive	inactive	–	–	inactive	inactive	inactive	inactive
Clc1ccc(C(Cn2ccnc2)OCc2ccsc2Cl)c(Cl)c1 (stereo not drawn)	8.41 µM (active)	10.6 µM (active)	inactive	–	inactive	inactive	–	inactive	–	29.8 µM (active)	–	inactive	–	inactive	–	inactive	–	–	–	–
CC(C(O)c1ccccc1)N(C)CCOC(c1ccccc1)c1ccccc1 (stereo not drawn)	18.8 µM (active)	inactive	inactive	inactive	inactive	–	1.16 µM (active)	–	–	–	–	inactive	inactive	inactive	23.9 µM (active)	inactive	inactive	inactive	inactive	–
C[C@H](CCC(=O)O)[C@H]1CC[C@H]2[C@@H]3CC[C@@H]4C[C@H](O)CC[C@]4(C)[C@H]3C[C@H](O)[C@]12C	inactive	inactive	inactive	inactive	inactive	–	–	–	–	inactive	–	inactive	inactive	inactive	inactive	–	inactive	inactive	inactive	inactive
CO[C@]12C[C@@H](COC(=O)c3cncc(Br)c3)CN(C)[C@@H]1Cc1cn(C)c3cccc2c13	inactive	inactive	inactive	inactive	inactive	0.0729 µM (active)	8.18 µM (active)	inactive	inactive	13.3 µM (active)	–	inactive	26.6 µM (active)	–	0.0849 µM (active)	inactive	–	–	–	–
CC(C)COCC(CN(Cc1ccccc1)c1ccccc1)N1CCCC1 (stereo not drawn)	26.6 µM (active)	inactive	inactive	inactive	inactive	6.5 µM (active)	inactive	–	–	26.6 µM (active)	–	inactive	29.8 µM (active)	inactive	19 µM (active)	inactive	inactive	inactive	inactive	inactive
CCCC(CC)c1ccccc1 (stereo not drawn)	inactive	inactive	inactive	inactive	inactive	inactive	inactive	inactive	inactive	inactive	–	inactive	inactive	inactive	–	inactive	inactive	inactive	inactive	inactive
CO[Si](C)(OC)OC	inactive	inactive	inactive	inactive	inactive	–	–	inactive	inactive	inactive	–	inactive	inactive	inactive	inactive	inactive	–	–	–	–
CCCCCCOc1ccccc1C(N)=O	inactive	inactive	inactive	inactive	inactive	inactive	inactive	inactive	inactive	inactive	–	inactive	inactive	inactive	–	inactive	inactive	inactive	inactive	–
COC(=O)[C@@H]1CC2=CC(=O)CC[C@]2(C)[C@@]23O[C@@H]2C[C@@]2(C)[C@@H](CC[C@@]24CCC(=O)O4)[C@H]13	inactive	inactive	inactive	–	inactive	–	inactive	inactive	–	inactive	inactive	inactive	inactive	inactive	inactive	inactive	–	–	–	–
